Among the data in PubChem BioAssay AID371 (SRMLSC, 2006) are growth inhibition values, retold here.

Screen size: about 3,300 compounds; about 280 (8.5%) were called active. The sample as a whole holds a higher share of actives than the screen did. Unmarked numbers belong to inactive results.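 Rule for the calls: active = mean growth inhibition over the two runs of 50% or more; inactive = mean growth inhibition under 50%.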

The assay in a line: A549 NSCLC cell proliferation inhibitors – ATP luminescence, human non-small cell lung line, primary screen (AID 371).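 Note: compound exposure lasted 72 h before the ATP read; 0% = untreated cell signal and 100% = no luminescence left.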 The settings on record: at 10 µM, hits give high values.
As for `CC(C)(C)NCc1cc2ccccc2[nH]c1=O`, the growth inhibition is 4.01%.
Take `Cn1c(=O)c2c(nc(Oc3ccc4c(c3)OCO4)n2Cc2ccc(F)cc2)n(C)c1=O`: the growth inhibition was 17.7%.
The figure for `COc1ccc(C(=O)N2CCCC(c3ccccc3)C2)cc1` (stereo not given) is 19%.
Take `C=CCNc1nc(-c2cccc(OC)c2O)nc2ccccc12`: the growth inhibition was 24.3%.
The figure for `CC[C@H]1CN2CCc3cc(OC)c(OC)cc3[C@@H]2C[C@@H]1C[C@H]1NCCc2cc(OC)c(OC)cc21` is 78.5% (active); for `CCOC(=O)c1cnc(SC2CC(=O)N(c3cccc(OC)c3)C2=O)nc1N` (stereo not given) it is -4.72%; for `CN(C)c1nc(OCCOC(=O)Nc2ccc(Cl)cc2Cl)nc(N(C)C)n1` it is 25.3%.
The figure for `COc1ccc(-c2oc3ncn4nc(COc5ccccc5)nc4c3c2-c2ccc(OC)cc2)cc1` is 10.6%; for `C/C(=N\O)C1(C)N(O)C(C)(C)C(c2ccco2)=[N+]1[O-]` (stereo not given) it is 2.56%.
With `CCCSc1nnc2n(C)c(=O)c3c4c(sc3n12)CCC4`, the growth inhibition is 20.4%.
The figure for `CN1CCN(CCC(=O)N2c3ccccc3Sc3ccc(Cl)cc32)CC1` is 13.4%.
The figure for `O=C(Nc1ccc2c(c1)OCO2)c1cc2n(n1)C(C(F)(F)F)CC(c1ccccc1)N2` (stereo not given) is 10.4%; for `CC1CCc2cc(F)cc3c(O)c(C(=O)NCC4CCCO4)c(=O)n1c23` (stereo not given) it is 61.9% (active).
The figure for `COc1ccc(N(CN2C(=O)C3C4C=CC(C4)C3C2=O)C(=O)c2ccco2)cc1` (stereo not given) is 4.02%.
Turning to `C=C(C)CN(CC)CCC(=O)Nc1ccc(OC)cc1OC`, the growth inhibition was 4.6%.
For `C=C(C)CSC1=C(C#N)C(c2ccsc2)CC(=O)N1` (stereo not given), the growth inhibition was 11.7%.
The figure for `Nc1nc(NC(=O)Cc2ccccc2)nn1-c1ccccc1` is 6.96%; for `O=C(Oc1ccccc1N1C(=O)CCC1=O)c1ccco1` it is 6.54%; for `CN(C)CCCN1c2ccccc2Sc2ccc(Cl)cc21` it is 92.2% (active).
The figure for `N#Cc1ccc(-c2ccc(OCC(O)Cn3nnc4ccccc43)cc2)cc1` (stereo not given) is 57.7% (active); for `COCCOC(=O)c1c(C)nc(SCC(=O)Nc2ccc(OC)cc2)c(C#N)c1-c1ccco1` it is 5.46%; for `O=c1/c(=C\c2cccn2-c2ccccc2)sc2nc3ccccc3n12` it is 26.5%.
The figure for `CCOC(=O)c1ccc(CC2S/C(=C(\C#N)C(C)=O)NC2=O)cc1` (stereo not given) is 26.4%.
As to `CN(C)[C@@H]1C(=O)C(C(N)=O)=C(O)[C@@]2(O)C(=O)C3=C(O)c4c(O)ccc(Cl)c4[C@@H](O)[C@H]3C[C@@H]12`, the growth inhibition was 45.2%.
The figure for `CCN(CC)CCCN1C(=O)C(=O)/C(=C(/O)c2ccc3c(c2)CC(C)O3)C1c1cccnc1` (stereo not given) is 1.89%; for `CCc1ccc(NC(=O)CSC2=C(C#N)C(c3ccc4c(c3)OCO4)CC(=O)N2)cc1` (stereo not given) it is 8.25%.
The figure for `CCSc1nnc(NC(=O)C(CC)(C(F)(F)F)C(F)(F)F)s1` is 66% (active); for `CCCC(=O)Nn1cnc2c(c1=O)C1(CCCC1)Cc1ccccc1-2` it is 5.85%.
The figure for `Cc1ccc(C2/C(=C(/O)c3ccc(OC(C)C)cc3)C(=O)C(=O)N2CCN2CCOCC2)cc1` (stereo not given) is -0.89%.
Take `Fc1ccc2[nH]c3c(N4CCSCC4)ncnc3c2c1`: the growth inhibition is 59.6% (active).
The figure for `Cc1ccc(S(=O)(=O)N2CCN(c3nc(C)c4c(c3C#N)CC(C)(C)OC4)CC2)cc1` is 30.2%.
The figure for `Cc1nc(N2CCN(Cc3ccccc3)CC2)c(C#N)c2c1COC(C)(C)C2` is 17.5%; for `O=c1[nH]c2ccccc2n1CCCN1CCN(C(c2ccccc2)c2ccccc2)CC1` it is 90.4% (active); for `CC(C)COC(=O)CCNc1n[nH]c(=O)[nH]c1=O` it is 2.08%.
In the case of `COc1ccc(/C=N/n2cncn2)cc1COc1ccc(NC(C)=O)cc1`, the growth inhibition was 5.25%.
Turning to `NC(=O)c1ccccc1OCCOCCOCCOc1ccccc1C(N)=O`, the growth inhibition is 4.77%.
The figure for `Brc1cccc(-c2cnc3n2CCCCC3)c1` is 24.1%; for `CN(C)c1ccc(O)c2c1CC1CC3[C@@H](N(C)C)C(=O)C(C(N)=O)=C(O)[C@]3(O)C(=O)C1=C2O` (stereo not given in full) it is 59.9% (active); for `CC(NC(=O)OCc1ccccc1)C(=O)OCN1C(=O)c2ccccc2C1=O` (stereo not given) it is 2.01%.
The figure for `N#Cc1nc(-c2cccs2)oc1NCc1ccc2c(c1)OCO2` is 51.8% (active); for `COc1ccc(C(=O)CSC2=C(C#N)C3(CCCCC3)C(C#N)=C(N)N2)cc1` it is 49.2%; for `CCCCCCCCCCCCCCCC(O)C(N)CO` (stereo not given) it is 94.3% (active).
`CCC(=O)c1ccc(O)cc1`: the growth inhibition was 4.76%.
Take `CCCCSc1nnc2n(CCc3ccccc3)c(=O)c3c4c(sc3n12)COC(C)(C)C4`: the growth inhibition is 13.8%.
In the case of `COc1cccc(Cn2c(NCC(C)C)nc3c2c(=O)n(C)c(=O)n3C)c1`, the growth inhibition was 2.01%.
The figure for `Oc1c(Cl)cc(Cl)cc1Sc1cc(Cl)cc(Cl)c1O` is 82.9% (active).
The figure for `COC(=O)Nc1nc2ccc(Sc3ccccc3)cc2[nH]1` is 81.7% (active); for `COc1ccc(OC)c(C2C(C(=O)c3sc(C)nc3C)=C(O)C(=O)N2CCN2CCOCC2)c1` (stereo not given) it is 5.82%.
The figure for `Cc1ccc2[nH]c3c(N4CCOCC4)ncnc3c2c1` is 34.7%; for `CSC1=C(C#N)C(C)CC(=O)N1` (stereo not given) it is -1.22%.
For the compound `O=C(c1ccc(F)cc1)C1CCN(CCn2c(=O)[nH]c3ccccc3c2=O)CC1`, the growth inhibition is 8.97%.
The figure for `COc1ccc(/C(O)=C2/C(=O)C(=O)N(CCCN(C)C)C2c2ccc(C)o2)cc1Cl` (stereo not given) is 1.2%; for `Cc1[nH]c2ccc(F)cc2c(=O)c1SC(F)(F)C(F)C(F)(F)F` (stereo not given) it is 35.6%; for `O=C(O)CCCC(=O)Nc1ccn(-c2ccccc2)n1` it is -9.55%.
The figure for `COc1cc(C2C(C#N)=C(N)Oc3cc(C)n(CCN4CCOCC4)c(=O)c32)cc(OC)c1OC` (stereo not given) is 3.04%; for `Oc1c(C=Nc2cccnc2)sc2ccccc12` it is 9.67%; for `COc1ccc(C2(CN(C(C)=O)C(C)=O)CCCC2)cc1OC` it is 9.44%.
As to `Cc1ccsc1C1NC(=O)c2c(sc3c2CCCC3)N1` (stereo not given), the growth inhibition was 45.3%.
The figure for `COc1ccc(-c2nnc3sc(-c4ccccc4OC)nn23)cc1` is 4.96%; for `O=C1OC2CCC1(c1ccccc1)C2` (stereo not given) it is -2.09%; for `O=C1c2ccccc2C(=O)N1c1ncccn1` it is 8.95%.
In the case of `Cn1c(=O)c2c3c(sc2n2c(SCC(N)=O)nnc12)CC(C(C)(C)C)CC3` (stereo not given), the growth inhibition was 69.8% (active).
The figure for `COC(=O)COc1ccc(Oc2nc(SC)nc(N(C)C)n2)nn1` is -1.19%; for `CCCCNc1nc2c(c(=O)n(C)c(=O)n2C)n1Cc1cccc(OC)c1` it is 59.5% (active); for `Nc1cccc(C(=O)O)c1` it is 4.57%.
The figure for `Cn1c(=O)c2c3c(sc2n2c(SCc4ccccc4)nnc12)CCCC3` is 8.25%; for `CCOC(=O)C1/C(=N\O)CC(C)(O)C(C(=O)OCC)C1c1ccc(N(C)C)cc1` (stereo not given) it is 7.47%; for `O=C(NC1(C(F)(F)F)C(=O)Nc2c1c(=O)[nH]c(=O)n2-c1ccccc1)c1cccnc1` (stereo not given) it is 1.94%.
The figure for `N#CC1=C2SCC(O)(c3ccccc3)N2C(=O)CC1c1ccccc1` (stereo not given) is 61.5% (active); for `COc1ccc(C(=O)N/C(N)=N/c2nc3ccccc3o2)cc1` it is 28.8%.
Turning to `Nc1c(C(=O)NCC2CCCO2)c2nc3ccccc3nc2n1/N=C/c1ccncc1` (stereo not given), the growth inhibition was 2.51%.
The figure for `COc1ccc(C2=Nn3c(nnc3-c3ccccc3)SC2)cc1OC` is 8.86%.
As to `CC(=O)Nc1ccc(Oc2ccc3nc(C)[nH]c3c2)cc1`, the growth inhibition was 10.6%.
As for `CCCOc1ccc2nc(NC(=O)OC)[nH]c2c1`, the growth inhibition was 48.4%.
The figure for `CO[C@H]1C[C@@H]2CC[C@@H](C)[C@@](O)(O2)C(=O)C(=O)N2CCCC[C@H]2C(=O)O[C@H]([C@H](C)C[C@@H]2CC[C@@H](O)[C@H](OC)C2)CC(=O)[C@H](C)C=C(C)[C@@H](O)[C@@H](OC)C(=O)[C@H](C)C[C@H](C)C=CC=CC=C1C` is 65.2% (active).
The figure for `Cc1ccc2cc(CNC(C)(C)C)c(=O)[nH]c2c1` is -14.5%.
The figure for `CC[C@H]1OC(=O)C[C@@H](O)[C@H](C)[C@@H](O[C@@H]2O[C@H](C)C[C@H](N(C)C)[C@H]2O)[C@@H](CC=O)C[C@@H](C)C(=O)C=C[C@]2(C)O[C@H]2[C@@H]1C` is 24.4%; for `CCSc1nnc(NC(NC(=O)c2ccco2)(C(F)(F)F)C(F)(F)F)s1` it is -2.3%.
Turning to `CCOC(=O)Cc1[nH]nc2c1C(c1cc(OC)ccc1OC)C(C#N)=C(N)O2` (stereo not given), the growth inhibition is -2.35%.
The figure for `O=C(Nc1ncccc1Cl)c1cccc(F)c1` is 7.47%; for `Cc1nc2ccccn2c(=O)c1CCN1CCC(C(=O)c2ccc(F)cc2)CC1` it is 6.06%; for `Nc1c(Br)cc2oc(-c3ccccc3)nc2c1Br` it is 31.4%.
Consider `C=CCOC(=O)C(C#N)c1nc2ccccc2nc1N1CCC(C(=O)OCC)CC1` (stereo not given), for which the growth inhibition was 45.6%.
The figure for `C=CCOC(=O)C1=C(C)NC(SCC(=O)N(CC)CC)=C(C#N)C1c1ccco1` (stereo not given) is 21.8%; for `N#CCc1nc2c3c4c(sc3ncn2n1)CCCC4` it is 9.82%; for `CCC(NC(=O)Nc1nnc(C(F)(F)F)s1)(C(F)(F)F)C(F)(F)F` it is 81.7% (active).
The figure for `O=C(CC(c1ccc(F)cc1)c1ccco1)N1CCCC1` (stereo not given) is 7.48%; for `CCCN(CCC)C(=O)CC(c1ccc(F)cc1)c1ccco1` (stereo not given) it is 38.5%; for `Cc1ccc(N2C(=O)c3sc4nnc(C)c(=O)n4c3C2=O)cc1` it is -7.4%.
The figure for `CC(COc1ccccc1)N(CCCl)Cc1ccccc1` (stereo not given) is 54.1% (active); for `CN(CCCCCNC(=O)/C=N/O)Cc1ccccc1` it is -0.65%; for `c1ccc(-n2ncc3c(NCC4CCCO4)ncnc32)cc1` (stereo not given) it is 33.8%.
Consider `CN(C)CCCn1c(NC(=O)C2CCCCC2)nc2ccccc21`, for which the growth inhibition was 1.53%.
For the compound `Cc1cccc(OCc2nc(C)cc(=O)[nH]2)c1`, the growth inhibition is 1.95%.
The figure for `Cn1c(=O)c2c(nc(NCc3ccc4c(c3)OCO4)n2Cc2ccccc2F)n(C)c1=O` is 43.4%.
